From PubChem BioAssay (NCI) come the findings set out here.

About 83,000 compounds went through this panel and 20% of them were active in at least one assay; those are over-represented in the sample as a whole.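 Negative percent growth values reflect cell death: -40 means 40% of the cells present at the start died, and -100 means all died.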 A number with no mark means an inactive call. Activity calls are given as the source filed them. The calls were made as follows: active = growth percent below 10; inactive = the rest.

Common to all, as to experiment: NCI-60 one-dose screen, 48 h (100 = growth as untreated, 0 = no growth, -100 = all killed)
The subject of one assay is SK-MEL-2 melanoma. The following applies: 10 µM unless noted.
The test system of the next assay is EKVX NSCLC. To be noted: 10 µM unless noted.
The test system of another assay is SN12C renal. To be noted: 10 µM unless noted.
The next assay deals with UO-31 renal. The following applies: 10 µM unless noted.
Another assay deals with TK-10 renal. The following applies: 10 µM unless noted.
Another assay has as its system ACHN renal. The following applies: 10 µM unless noted.
The next assay has as its system CAKI-1 renal. The following applies: 10 µM unless noted.
In a further assay the test system is A498 renal. The following applies: 10 µM unless noted.
The subject of a further assay is CCRF-CEM leukemia. To be noted: 10 µM unless noted.
For another assay, the system named is MOLT-4 leukemia. The following applies: 10 µM unless noted.
In the next assay the test system is SR leukemia. To be noted: 10 µM unless noted.
The next assay relates to RPMI-8226 leukemia. The following applies: 10 µM unless noted.
In the next assay the test system is OVCAR-8 ovarian. The following applies: 10 µM unless noted.
Another assay relates to OVCAR-5 ovarian. The following applies: 10 µM unless noted.
Another assay deals with OVCAR-4 ovarian. The following applies: 10 µM.
The next assay has as its system IGROV1 ovarian. To be noted: 10 µM unless noted.
The test system of another assay is OVCAR-3 ovarian. The following applies: 10 µM unless noted.
In the next assay the test system is HS 578T breast. To be noted: 10 µM unless noted.
Another assay has as its system NCI/ADR-RES ovarian. To be noted: 10 µM unless noted.
Another assay concerns SK-OV-3 ovarian. To be noted: 10 µM unless noted.

As for `C[C@@H]1C[C@H]2C(=O)O[C@@H](C)[C@H](NC(=O)[C@H](Cc3cc(F)cc(F)c3)NC(=O)Nc3ccc(Cl)cc3F)C(=O)N3C[C@H](O)C[C@H]3C(=O)N3CCN(C)C[C@H]3C(=O)N[C@@H](C)C(=O)N2C1`, the growth with SK-MEL-2 melanoma is 29.6%; in the assay with EKVX NSCLC, 69.8%; in the assay on SN12C renal, 22.9%; in the assay with UO-31 renal, 83%; in the assay with TK-10 renal, 91.7%; with ACHN renal, 104%. For the same compound, the growth with CAKI-1 renal was 72.7%; in the assay on A498 renal, 33.1%; in the assay on CCRF-CEM leukemia it was 53.7%; with MOLT-4 leukemia, 41.7%; with SR leukemia it was 40.3%; in the assay on RPMI-8226 leukemia, 20.4%. In addition, the growth in the assay on OVCAR-8 ovarian was 39.1%; in the assay with OVCAR-5 ovarian, 41.9%; in the assay on OVCAR-4 ovarian it was 16.4%; with IGROV1 ovarian it was 51.3%; with OVCAR-3 ovarian it was 20.4%; in the assay with HS 578T breast, 37.9%. Besides, the growth in the assay on NCI/ADR-RES ovarian is 105%.
Take `N=C(N)c1ccc(-c2ccc(-c3ccc(-c4cccs4)s3)s2)cc1F`: the growth is 114% with SK-MEL-2 melanoma; 98.8% in the assay with EKVX NSCLC; 92.7% in the assay on SN12C renal; 76.5% in the assay on UO-31 renal; 122% in the assay with TK-10 renal; 101% in the assay with ACHN renal. Further, the growth with CAKI-1 renal was 93.6%; in the assay on A498 renal it was 0.519% (active); in the assay on CCRF-CEM leukemia it was 26.8%; with MOLT-4 leukemia it was 91%; in the assay with SR leukemia, 18.6%; with RPMI-8226 leukemia, 49.4%. The growth in the assay on OVCAR-8 ovarian is 102%; with OVCAR-5 ovarian it was 75.8%; in the assay with OVCAR-4 ovarian it was 90.5%; in the assay on IGROV1 ovarian, 93.5%; in the assay on OVCAR-3 ovarian it was 91.4%; in the assay on HS 578T breast, 101%. Moreover, the growth in the assay on NCI/ADR-RES ovarian was 102%.
For the compound `CN(C)c1ccc(-c2ccc(-c3ccc(C(=N)N)cc3)s2)cc1`, the growth in the assay on SK-MEL-2 melanoma is 107%; with EKVX NSCLC it was 85.9%; in the assay with SN12C renal, -50.1% (active); in the assay on UO-31 renal, 80.8%; in the assay on TK-10 renal it was -87.9% (active); in the assay on ACHN renal it was -38.8% (active). For the same compound, the growth in the assay on CAKI-1 renal is 96.6%; with A498 renal it was 0.528% (active); in the assay on CCRF-CEM leukemia, -22.5% (active); with MOLT-4 leukemia, 2.73% (active); in the assay with SR leukemia, 5.33% (active); with RPMI-8226 leukemia it was -40% (active). Moreover, the growth was 57.6% in the assay with OVCAR-8 ovarian; -55.2% (active) with OVCAR-5 ovarian; 8.97% (active) in the assay on OVCAR-4 ovarian; -63.5% (active) in the assay with IGROV1 ovarian; -85.3% (active) in the assay on OVCAR-3 ovarian; 104% in the assay on HS 578T breast. Besides, the growth in the assay on NCI/ADR-RES ovarian is 46.3%.
Take `Cc1cc(NN=C(c2ccc(O)cc2)c2ccc(O)cc2)c([N+](=O)[O-])cc1[N+](=O)[O-]`: the growth was 0.57% (active) with SK-MEL-2 melanoma; 14.9% in the assay with EKVX NSCLC; 74.2% in the assay with SN12C renal; 6.74% (active) with UO-31 renal; 51.4% in the assay with TK-10 renal; 43.7% in the assay on ACHN renal. Moreover, the growth was 65.1% in the assay with CAKI-1 renal; 85.9% in the assay on A498 renal; 119% in the assay with CCRF-CEM leukemia; 108% in the assay with MOLT-4 leukemia; 84.9% in the assay with SR leukemia; 123% in the assay with RPMI-8226 leukemia. Besides, the growth in the assay on OVCAR-8 ovarian was 0.819% (active); in the assay with OVCAR-5 ovarian it was 90.1%; with OVCAR-4 ovarian, 52.6%; in the assay on SK-OV-3 ovarian it was 73.5%; in the assay with OVCAR-3 ovarian, 63.3%; in the assay on HS 578T breast it was 71.3%. Also, in the assay with NCI/ADR-RES ovarian, the growth was 26.3%.
As for `O=C(COc1cccc(/C=C2\Oc3ccccc3C2=O)c1)c1ccc([N+](=O)[O-])cc1`, the growth with SK-MEL-2 melanoma is 92.1%; in the assay on EKVX NSCLC it was 95%; in the assay with SN12C renal, 92.6%; in the assay with UO-31 renal, 81.2%; in the assay on TK-10 renal, 119%; in the assay with ACHN renal, 101%. For the same compound, the growth with CAKI-1 renal was 108%; in the assay on A498 renal, 100%; with CCRF-CEM leukemia, 63.1%; in the assay on MOLT-4 leukemia, 72%; in the assay with SR leukemia it was 80.9%; in the assay on RPMI-8226 leukemia, 75.5%. For the same compound, the growth in the assay with OVCAR-8 ovarian was 97.1%; in the assay with OVCAR-5 ovarian, 97.1%; with OVCAR-4 ovarian it was 97%; in the assay on SK-OV-3 ovarian, 121%; with OVCAR-3 ovarian, 88.5%; with HS 578T breast, 98.4%. Further, the growth with NCI/ADR-RES ovarian was 79.1%.
Take `O=C1NC(=O)c2cc([N+](=O)[O-])cc3cccc1c23`: the growth in the assay on SK-MEL-2 melanoma was 107%; in the assay with EKVX NSCLC, 94.2%; in the assay with SN12C renal it was 98.1%; in the assay with UO-31 renal, 66.4%; in the assay with TK-10 renal, 107%; with ACHN renal it was 103%. Moreover, the growth in the assay with CAKI-1 renal is 84.8%; in the assay on A498 renal, 87.1%; with CCRF-CEM leukemia it was 89.8%; with MOLT-4 leukemia it was 115%; with SR leukemia, 114%; in the assay on RPMI-8226 leukemia, 94.2%. For the same compound, the growth in the assay on OVCAR-8 ovarian is 85.4%; in the assay on OVCAR-5 ovarian it was 109%; in the assay on OVCAR-4 ovarian, 95.7%; in the assay on SK-OV-3 ovarian, 106%; in the assay on OVCAR-3 ovarian it was 112%; in the assay on HS 578T breast, 106%. Besides, the growth in the assay on NCI/ADR-RES ovarian is 95.9%.
`O=c1c2c3c(sc2n2cnnc2n1Cc1ccccc1)CCCC3`: the growth was 97.6% in the assay with SK-MEL-2 melanoma; 71.2% in the assay on EKVX NSCLC; 105% in the assay on SN12C renal; 7.39% (active) in the assay with UO-31 renal; 115% with TK-10 renal; 99.1% in the assay on ACHN renal. Further, the growth was 95.3% in the assay with CAKI-1 renal; 92.1% with A498 renal; 82.4% in the assay on CCRF-CEM leukemia; 86.3% with MOLT-4 leukemia; 78.6% in the assay on SR leukemia; 72.8% with RPMI-8226 leukemia. The growth in the assay with OVCAR-8 ovarian was 97.4%; with OVCAR-5 ovarian, 89.6%; in the assay on OVCAR-4 ovarian, 106%; in the assay on SK-OV-3 ovarian, 106%; with OVCAR-3 ovarian it was 98%; in the assay on HS 578T breast it was 94.2%. The growth in the assay on NCI/ADR-RES ovarian was 96.9%.
Turning to `Nc1nnc(CSc2nnc3n(Cc4ccccc4)c(=O)c4c5c(sc4n23)CCCC5)s1`, the growth is 109% in the assay with SK-MEL-2 melanoma; 93.2% in the assay on EKVX NSCLC; 91.9% with SN12C renal; 84.6% in the assay with UO-31 renal; 113% in the assay on TK-10 renal; 94.9% with ACHN renal. Besides, the growth is 10% in the assay with CAKI-1 renal; 103% in the assay on A498 renal; 69.1% with CCRF-CEM leukemia; 71.1% in the assay with MOLT-4 leukemia; 84% in the assay on SR leukemia; 65.4% in the assay on RPMI-8226 leukemia. Also, the growth was 98.7% in the assay on OVCAR-8 ovarian; 103% in the assay on OVCAR-5 ovarian; 98.8% in the assay on OVCAR-4 ovarian; 42.7% in the assay on SK-OV-3 ovarian; 92.3% in the assay with OVCAR-3 ovarian; 106% in the assay on HS 578T breast. The growth in the assay on NCI/ADR-RES ovarian is 94.4%.
